Measurements from PubChem BioAssay AID540308 (The Scripps Research Institute Molecular Screening Center, 2011).
About 3,500 (0.97%) of roughly 360,000 compounds were called active. This is one part of a sample in which actives are shown more often than they occur.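 The calls were made as follows: active = activation above a per-plate cutoff, the mean activation of sample wells on that plate plus 3 SD (cut at about 8% in these data); inactive = the rest.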

These compounds were tested against Melanocortin receptor 4 (Homo sapiens) (UniProt P32245) (assay: MC4R agonists recruiting beta-arrestin, primary screen, cell-based, luminescence, agonist arm of biased-ligand search (AID 540308)). Settings: U2OS MC4R beta-arrestin complementation, at 8.9 µM, active compounds read high, percent of melanotan II response, DMSO zero.
Chain of Melanocortin receptor 4 (Homo sapiens) (P32245 whole entry, looked up): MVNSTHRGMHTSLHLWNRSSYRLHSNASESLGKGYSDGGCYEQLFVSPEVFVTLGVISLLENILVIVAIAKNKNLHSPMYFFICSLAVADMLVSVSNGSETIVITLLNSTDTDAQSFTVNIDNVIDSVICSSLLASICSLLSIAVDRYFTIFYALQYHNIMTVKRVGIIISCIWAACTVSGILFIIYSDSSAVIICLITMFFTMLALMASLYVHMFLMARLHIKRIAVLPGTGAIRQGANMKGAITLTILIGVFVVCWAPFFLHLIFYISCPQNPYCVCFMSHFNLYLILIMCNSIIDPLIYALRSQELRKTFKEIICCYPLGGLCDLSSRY
With Cc1nc(C(F)(F)F)ccc1C(=O)N1CCC1(C)C(=O)NS(=O)(=O)c1ccccc1Cl (stereo not given) the activation was -1.94% (inactive). For O=C(NCCNc1ccc([N+](=O)[O-])cc1)c1cccc2c(Br)cccc12, the activation was 8.32% (active). For CCOCc1nnc(NC(=O)CSc2ccc(C)cc2)s1, the activation was -1.16% (inactive). CCOc1cc(/C=N/NC(=O)OC)ccc1OCCSc1ccc(Cl)cc1 was tested, and the activation was 4.19% (inactive). In the case of O=C(c1cn(-c2ccccc2)nc1-c1cccnc1)N1CCN(S(=O)(=O)c2ccccc2F)CC1, the activation is reported as -2.08% (inactive). For CCc1nc2ccc(C(=O)N(C)Cc3ccco3)cn2c1N(C)C(=O)Cc1ccccc1, the activation was -1.99% (inactive). In the case of CC1(C(=O)O)CCN1C(=O)/C=C/c1ccccc1 (stereo not given), the activation is reported as 0.27% (inactive). In the case of CCCNC(=O)C1(C)CCCN(C(=O)c2cccc(OC(C)=O)c2C)C1 (stereo not given), the activation is reported as -0.89% (inactive). In the case of CCCn1c(C)cc(/C=C(\C#N)C(=O)OCC(=O)Nc2cc(OC)c(OC)c(OC)c2)c1C, the activation is reported as 1.33% (inactive). For COCCNC(=O)C1(C)CCCN(Cc2cccc(F)c2)C1 (stereo not given), the activation was -0.59% (inactive). For O=C(CSc1ccccc1)Nc1nnc(/C=C/c2ccccc2)s1, the activation was 10.9% (active). For COc1ccc(Br)c(Cn2c(C)c(C(=O)NCc3cccs3)sc2=O)c1, the activation was 0.68% (inactive). NC(c1csc(NC(=O)Nc2cccc(C(F)(F)F)c2)n1)C1CCCCC1 (stereo not given) was tested, and the activation was 6.14% (inactive). CC(C)Oc1cc(F)ccc1-c1cc(C(=O)Nc2ccc(F)cc2)[nH]n1 was tested, and the activation was -0.4% (inactive). Cc1ccccc1C(=O)N1CCN(c2ccc(NC(=O)c3cccs3)cc2)CC1 was tested, and the activation was -4.77% (inactive). In the case of CCCS(=O)(=O)NC(=O)C1(C)CCCN(C(=O)c2cc(C)on2)C1 (stereo not given), the activation is reported as 1.12% (inactive). Cc1cc(O)ccc1-c1cc(C(=O)NCc2cc(C(F)(F)F)cc(C(F)(F)F)c2)[nH]n1 was tested, and the activation was 2.75% (inactive). With CCc1nc2ccc(C(=O)Nc3cc(-c4ccccc4)ccc3OC)cn2c1N(CC)CC(=O)N(C)C the activation was 1.77% (inactive). For COc1cccc(CNC(=O)c2nnn(CC(=O)Nc3cc(Cl)ccc3C)c2N)c1, the activation was 11.7% (active). In the case of CCc1nnc(NC(=O)CSCc2cc(=O)n3cc(C)sc3n2)s1, the activation is reported as -1.4% (inactive). CCS(=O)(=O)Nc1cccc(-c2cc(-c3ccccc3)c3cc(C)ccc3n2)c1 was tested, and the activation was 8.87% (active). In the case of CCc1nc2ccc(C(=O)N3CCN(S(=O)(=O)CC)CC3)cn2c1N(C=O)CCC(C)C, the activation is reported as -1.41% (inactive). For Cc1ccc(C)c(C(=O)COC(=O)Cn2[nH]c(=O)c3ccccc3c2=O)c1, the activation was -1.85% (inactive). In the case of CCOCC(=O)Nc1cc(OC)c(Cl)cc1OC, the activation is reported as -0.35% (inactive). In the case of CC1(C(=O)NS(=O)(=O)C2CC2)CCCN(C(=O)CSc2ccccc2)C1 (stereo not given), the activation is reported as 0.3% (inactive). With CC(=O)c1ccc(Nc2nc(C(N)c3ccccc3)cs2)cc1 (stereo not given) the activation was 1.43% (inactive). For N#Cc1cccc(NC(=O)c2cc(C3CCCCN3C(=O)CCc3ccccc3)on2)c1 (stereo not given), the activation was -1.43% (inactive). In the case of CC(C(=O)Nc1ccc(O)c(C(=O)O)c1)N1C(=O)/C(=C/c2cccs2)SC1=S (stereo not given), the activation is reported as -1.84% (inactive). With CC(C)(C)c1ccc(S(=O)(=O)NC(=O)C2(C)CCN2C(=O)CC2CC2)cc1 (stereo not given) the activation was -2.01% (inactive). In the case of COC(=O)c1c(C)[nH]c(C(=O)/C=C/c2ccc(Cl)cc2)c1C, the activation is reported as 30.6% (active). With CCCOc1ccc(F)cc1-c1cc(C(=O)NCc2ccc(F)cc2)[nH]n1 the activation was 0.57% (inactive). For CCCCCNC(=O)c1cccnc1SCC(=O)Nc1ccccc1OC, the activation was -0.84% (inactive). With CCN(CC)c1ccc(/C=N/NC(=O)CNC(=O)c2cccs2)cc1 the activation was -1.48% (inactive). Cn1c(=S)sc2ccc3ccccc3c21 was tested, and the activation was 18.2% (active). In the case of N#CCC(=O)N/N=C/c1cn(Cc2ccc3ccccc3c2)c2ccccc12, the activation is reported as 11.1% (active). For COC(=O)c1ccccc1NC(=O)CSc1nnnn1C, the activation was -1.06% (inactive). With COc1ccc(Cl)cc1-n1c(C)cc(C(=O)OCC(=O)N2CC(=O)Nc3ccccc32)c1C the activation was 15.3% (active). With CNc1cncc(-c2ccc(NS(C)(=O)=O)cc2)n1 the activation was -1.66% (inactive). COc1ccc(NC(=O)C2Cc3c(-c4ccc(Cl)cc4)ccnc3O2)cc1 (stereo not given) was tested, and the activation was 2.27% (inactive). For CC(C)Cn1cc(-c2cncc3nccn23)cn1, the activation was -1.32% (inactive). CC1(C(=O)NS(=O)(=O)c2cccc(OC(F)F)c2)CCN1C(=O)C1CC1 (stereo not given) was tested, and the activation was -1.02% (inactive). In the case of O=C(Nc1ccc2oc(-c3ccc4ccccc4c3)nc2c1)c1cccs1, the activation is reported as 14.3% (active). For O=C(Nc1nc(-c2ccc(-c3ccccc3)cc2)cs1)c1cnccn1, the activation was 25.9% (active). With Cn1nnnc1SCC(=O)Nc1sccc1C(N)=O the activation was 0.49% (inactive). For CC(Oc1ccc(Br)cc1)C(=O)NCC(c1ccco1)N1CCCCC1 (stereo not given), the activation was 0.14% (inactive). CC(=O)Nc1cc(-c2ccc(N3CCN(C)CC3)cc2)cn2c(-c3cccc(C(=O)N(C)C)c3)cnc12 was tested, and the activation was 0.62% (inactive). In the case of OC(c1ccc(F)cc1)c1ncc(-c2cccc(C(F)(F)F)c2)[nH]1 (stereo not given), the activation is reported as 1.88% (inactive). With Cc1ccc(-n2nc3cc(Cl)c(NC(=O)c4ccco4)cc3n2)cc1 the activation was 9.62% (active). For CCCCc1ccc(S(=O)(=O)NC(=O)C2(C)CCN2C(=O)c2ccccc2)cc1 (stereo not given), the activation was 0.97% (inactive). For C[C@H](NC(=O)[C@@H]1Cc2ccccc2CN1C(=O)OC(C)(C)C)C(=O)NC1CCCC1, the activation was -3.11% (inactive). Cc1cccc(-c2cnc(C(O)c3ccc4ccccc4c3)[nH]2)c1 (stereo not given) was tested, and the activation was 3.46% (inactive). With CC(C)Nc1ncnc2c1ncn2[C@H]1CN(Cc2ccncc2)C[C@@H](CO)O1 the activation was 2.39% (inactive). COc1ccc(Nc2nc(NCc3ccco3)nc(N/N=C/c3ccccc3Cl)n2)cc1 was tested, and the activation was -2% (inactive). For O=C1CC(NNc2ccccc2)C(=O)N1c1cccc(Cl)c1 (stereo not given), the activation was 2.47% (inactive). With Cc1ccc(-c2cnc(C(O)c3cccc(C)c3C)[nH]2)cc1 (stereo not given) the activation was -0.77% (inactive). With CC[C@]1(C(=O)OC)[C@H]2C(=O)N(Cc3ccccc3)C(=O)[C@H]2[C@H]2CN=C(SCc3ccccc3)N21 the activation was -0.47% (inactive). In the case of COc1ccc2ccccc2c1CNc1nnnn1C, the activation is reported as -2.85% (inactive). For COc1cccc(-c2cc3nc(NCc4ccccc4OC)n(C)c(=O)c3s2)c1, the activation was 6.31% (inactive). With COc1ccc(N2CCN(C(=O)CCc3nc(-c4ccc(C)cc4)no3)CC2)cc1 the activation was -1.45% (inactive). In the case of COc1ccc(OCC(=O)Nc2ccc(N3CCC(C)CC3)cc2)cc1, the activation is reported as 10.2% (active). With CCCNC(=O)C1(C)CCN(C(=O)c2ccccc2OC(F)(F)F)C1 (stereo not given) the activation was 0.4% (inactive). With COc1ccc(C(=O)OCC(=O)NCCCc2ccccc2)cc1OC the activation was 1.24% (inactive). With O=C(CCCCCn1c(=S)[nH]c2cc3c(cc2c1=O)OCO3)N1CCN(c2ccc(F)cc2)CC1 the activation was 13.7% (active). In the case of OC[C@@H]1CN(C2CCCC2)C[C@H](n2cnc3c(NC4CCC4)ncnc32)O1, the activation is reported as -0.37% (inactive). With O=c1c2c(-c3ccccc3)ccnc2[nH]n1-c1ccccc1 the activation was -0.95% (inactive). For CCOC(=O)N1CCN(c2c(NCCN3CCN(c4ccccc4F)CC3)c(=O)c2=O)CC1, the activation was -0.12% (inactive). For O=C(COC(=O)c1ccc[nH]c1=O)Nc1ccc2c(c1)OC(F)(F)O2, the activation was -2.05% (inactive). For Cc1ccccc1Cn1c(C)c(C(=O)NCc2cccc(C(F)(F)F)c2)sc1=O, the activation was 2.6% (inactive). Cc1ccc(C(=O)Nc2c(C#N)c(C)c(C)n2Cc2ccccc2)cc1 was tested, and the activation was 0.7% (inactive). In the case of COc1ccc(Cc2nnc(NC(=O)c3cc(OC)c(OC)c(OC)c3)s2)cc1OC, the activation is reported as 0.62% (inactive). With O=C(/C=C/c1ccccc1)Nc1nnc(SCC(=O)c2ccc3ccccc3c2)s1 the activation was -0.51% (inactive). With COc1ccc(C(C)(O)c2nc(-c3cc(F)cc(F)c3)cs2)cc1 (stereo not given) the activation was 3.01% (inactive). For COCCNC(=O)C1CCCN(Cc2ccccc2Cl)CC1 (stereo not given), the activation was -0.57% (inactive). COc1cccc(NC(=O)Nc2ccc(F)cc2)c1 was tested, and the activation was 1.45% (inactive). For COc1ccc(Nc2cc(=O)oc3ccccc23)cc1, the activation was -0.49% (inactive). With N#CC(=C1SC=CS1)c1nc(-c2ccccc2)cs1 the activation was 30.3% (active). CCc1nc2ccc(C(=O)Nc3cccc(OC)c3)cn2c1N(CCC(C)C)CCN(C)C was tested, and the activation was 0.02% (inactive). In the case of O=C(NCc1ccccc1)C1CCCN(c2nc3ccsc3c(=O)s2)C1 (stereo not given), the activation is reported as 8.43% (active). In the case of CC1(C(=O)NS(=O)(=O)c2ccc(C#N)cc2)CCN1C(=O)c1ccc(C2CCCCC2)cc1 (stereo not given), the activation is reported as -2.29% (inactive). In the case of COc1cccc(CNc2nc(NCc3ccccc3OC)nc3ccsc23)c1, the activation is reported as -1.7% (inactive). In the case of CCCCCCCCCCOC(=O)Cn1c(COc2cccc(OC)c2)[n+](C)c2ccccc21, the activation is reported as 21.1% (active). CC1(C(=O)Nc2ccc3c(c2)OCCO3)CCN1C(=O)Cc1cc(F)ccc1F (stereo not given) was tested, and the activation was -0.93% (inactive). COc1ccc(CN(Cc2ccc(OC)cc2)C(=O)c2cccs2)cc1 was tested, and the activation was -3.4% (inactive). In the case of CC(=O)c1cccc(-c2cnc3c(NC=O)cc(-c4ccc(N5CCN(C)CC5)cc4)cn23)c1, the activation is reported as -0.45% (inactive). For COc1ccc(S(=O)(=O)N2CCC(C(=O)OCC(=O)c3ccccc3)CC2)cc1[N+](=O)[O-], the activation was 31.7% (active). For COc1ccc(S(=O)(=O)N/N=C\c2ccc(OC)c(COc3ccc(C)cc3[N+](=O)[O-])c2)cc1, the activation was 12.8% (active). In the case of Cc1nn(-c2ccccc2)c(NC(=O)c2cccs2)c(-c2ccc(Cl)cc2)c1=O, the activation is reported as -1.07% (inactive). In the case of CC(C)Nc1nc(NCCOc2ccccc2Cl)c2sccc2n1, the activation is reported as -1.08% (inactive). In the case of COc1ccc(CNc2nnnn2C)cc1, the activation is reported as -2.31% (inactive). For CCCC(=O)N1CCC1(C)C(=O)NCc1ccc(C(C)C)cc1 (stereo not given), the activation was 1.64% (inactive).
